{"source": "PubChem BioAssay (NCI)", "note": "This is part of a sample that, as a whole, favours compounds with a hit. Of some 79,000 tested, about 15% had one in any assay. A number with no mark means an inactive call. Active and inactive are the calls of the source. Cut-off read from the data, not from the text of the source: active = growth inhibition above about 70%; inactive = the rest.", "data": [{"test": "NCI Yeast Anticancer Drug Screen. Data for the mec2-1 strain (AID 157)", "conditions": "S. cerevisiae mec2-1 strain, at 50.0 µM, active compounds read high", "description": "Growth inhibition of yeast strains with defined genetic alterations is measured as a screen for potential anti-cancer activity. Selected strains with alterations in DNA damage repair or cell cycle control were exposed to compounds and growth inhibition was measured relative to vehicle treated controls. The strain used in this assay is mec2-1", "values": [{"compound": "Cc1nn(C(N)=S)c(C)c1N=Nc1ccc(Cl)cc1", "growth inhibition": "-0.25%"}, {"compound": "C=C(C)C1CC=C(C)/C(=N\\O)C1", "note": "(stereo not given)", "growth inhibition": "-9.9%"}, {"compound": "CN(C)CC1CCC/C(=C\\c2ccc(N(C)C)cc2)C1=O", "note": "(stereo not given)", "growth inhibition": "-44.9%"}, {"compound": "C/C(=N/C(=O)NN)c1ccc(Cl)cc1", "growth inhibition": "-7.9%"}, {"compound": "N#Cc1c2c(c(N=P(c3ccccc3)(c3ccccc3)c3ccccc3)n3c1nc1ccccc13)CCCC2", "growth inhibition": "5.5%"}, {"compound": "OCc1ccc(F)cc1CO", "growth inhibition": "-2.35%"}, {"compound": "OCC1CCN(CCOCc2ccccc2)C1", "note": "(stereo not given)", "growth inhibition": "-0.4%"}, {"compound": "Cc1ccc(C(=O)Nc2ccc(S(=O)(=O)O)c3cc(S(=O)(=O)O)cc(S(=O)(=O)O)c23)cc1N", "growth inhibition": "-7.05%"}, {"compound": "O=C1CC2CCCC23CC2(CCN13)OCCO2", "note": "(stereo not given)", "growth inhibition": "0.7%"}, {"compound": "O=C(O)C1CC2CC(=O)C1C2", "note": "(stereo not given)", "growth inhibition": "-5.45%"}, {"compound": "C=C(C)CCC[C@@H](C)C1CCC2(C)[C@@H]3CCC4C(C)(C)[C@@H](O)CC[C@@]45C[C@@]35CC[C@]12C", "note": "(stereo not given in full)", "growth inhibition": "0.45%"}, {"compound": "CCOC(=O)C(CCCCC(CN(CC)CC)(C(=O)OCC)c1ccccc1)(CN(CC)CC)c1ccccc1", "note": "(stereo not given)", "growth inhibition": "-10.2%"}, {"compound": "CC1(C)COC(c2ccc(C(C)(C)C)cc2C(O)(c2cc(C(C)(C)C)ccc2C2=NC(C)(C)CO2)c2cc(C(C)(C)C)ccc2C2=NC(C)(C)CO2)=N1", "growth inhibition": "-4.2%"}, {"compound": "O=C1C=C(c2ccccc2)CC1", "growth inhibition": "2.55%"}, {"compound": "N#Cc1cc2c(n(C3OC(CO)C(O)C(O)C3O)c1=S)CCCCCC2", "note": "(stereo not given)", "growth inhibition": "19.5%"}, {"compound": "Cc1cc(C)c(C(=O)CCC(=O)O)c(C)c1", "growth inhibition": "7.8%"}, {"compound": "CCC1(COC(NC(=O)c2ccccc2)(C(F)(F)F)C(F)(F)F)COC1", "growth inhibition": "-1.9%"}, {"compound": "CC(C)NC(=O)OCc1c(COC(=O)NC(C)C)c2n(c1-c1ccc(Cl)c(Cl)c1)CCS2(=O)=O", "growth inhibition": "2.2%"}, {"compound": "CCOC(=O)Nc1cc(Cl)c2ncn(C(=O)OCC)c2n1", "growth inhibition": "16.2%"}, {"compound": "O=C(NCCCl)NCc1ccco1", "growth inhibition": "0.9%"}, {"compound": "Cc1c(-c2ccccc2)c(=O)oc2ccc(Cl)cc12", "growth inhibition": "-8.5%"}, {"compound": "CS(=O)CCN=Cc1ccc(N=Nc2ccc(O)cc2)cc1", "note": "(stereo not given)", "growth inhibition": "1.65%"}, {"compound": "O=c1[nH]cc(S)c(=O)[nH]1", "growth inhibition": "-28.4%"}, {"compound": "COC(C)CCOC(=O)c1ccccc1", "note": "(stereo not given)", "growth inhibition": "-17.6%"}, {"compound": "Cc1cc(C)c(F)c(C)c1N", "growth inhibition": "17.6%"}, {"compound": "NC(CCCNc1nc(O)c(-c2ccccc2)c(=O)[nH]1)C(=O)O", "note": "(stereo not given)", "growth inhibition": "-24.4%"}, {"compound": "CCCCN(CCCC)CC(O)c1cc(-c2ccc(Cl)cc2)nc2cc(OC)c(OC)cc12", "note": "(stereo not given)", "growth inhibition": "99.6% (active)"}, {"compound": "C#CCC1(C(=O)OCC)C(=O)c2ccccc2N(C)C1=O", "note": "(stereo not given)", "growth inhibition": "1.55%"}, {"compound": "CCc1cccc(C)c1NC(=O)C1=C(C)NC(C)=C(C(=O)Nc2c(C)cccc2CC)C1c1ccc([N+](=O)[O-])cc1", "growth inhibition": "34.2%"}, {"compound": "COC(=O)C(Cc1c[nH]c2ccccc12)NC(=O)C(Cc1cnc[nH]1)NC(=O)C1CCC(=O)N1C(=O)OCc1ccccc1", "note": "(stereo not given)", "growth inhibition": "-3.55%"}, {"compound": "NC(CCCCC1CCCCC1)C(=O)O", "note": "(stereo not given)", "growth inhibition": "-29.4%"}, {"compound": "O=C1CCCCc2ccccc21", "growth inhibition": "-57.4%"}, {"compound": "Cc1ccc2c(c1)NC(C1Nc3cc(C)ccc3O1)O2", "note": "(stereo not given)", "growth inhibition": "-6.8%"}, {"compound": "CC(C)(C)N1CC(C(O)c2ccccc2)C1c1ccccc1", "note": "(stereo not given)", "growth inhibition": "0.25%"}, {"compound": "O=C(O)C12CC3(C(=O)O)CC(C(=O)O)(CC(C(=O)O)(C1)C3=O)C2=O", "growth inhibition": "13.4%"}, {"compound": "COc1ccc(OCOCOc2ccc(OC)cc2)cc1", "growth inhibition": "9.5%"}, {"compound": "Cc1ccc2c(c1)CN(C)c1ccc(C)cc1CN2C", "growth inhibition": "-11.8%"}, {"compound": "COC1(OC)N=C(N)C2(C#N)/C(=N/N(C)C)CC(C)C12C#N", "note": "(stereo not given)", "growth inhibition": "4.35%"}, {"compound": "CCCc1nc2c([nH]1)c(=O)n(C)c(=O)n2C", "growth inhibition": "-14.3%"}, {"compound": "O=C(Nc1ccc(S(=O)(=O)Nc2nccs2)cc1)c1cccnc1Nc1cccc(Cl)c1", "growth inhibition": "8.5%"}]}]}
